From ChEMBL document CHEMBL1201862, “PubChem BioAssay data set” (2004)
Out of some 400,000 compounds screened, about 2,100 (0.53%) were called active. Not shown: some 14% with an inconclusive outcome. The rule behind the calls is not given here. Many of the other results were omitted from the sample, so actives are more common in it than they were.

Target: Ataxin-2 (Homo sapiens) (UniProt Q99700)
Assay: qHTS for Inhibitors of ATXN expression.
Type: functional

Sequence of Ataxin-2 (Homo sapiens) (Q99700 whole entry): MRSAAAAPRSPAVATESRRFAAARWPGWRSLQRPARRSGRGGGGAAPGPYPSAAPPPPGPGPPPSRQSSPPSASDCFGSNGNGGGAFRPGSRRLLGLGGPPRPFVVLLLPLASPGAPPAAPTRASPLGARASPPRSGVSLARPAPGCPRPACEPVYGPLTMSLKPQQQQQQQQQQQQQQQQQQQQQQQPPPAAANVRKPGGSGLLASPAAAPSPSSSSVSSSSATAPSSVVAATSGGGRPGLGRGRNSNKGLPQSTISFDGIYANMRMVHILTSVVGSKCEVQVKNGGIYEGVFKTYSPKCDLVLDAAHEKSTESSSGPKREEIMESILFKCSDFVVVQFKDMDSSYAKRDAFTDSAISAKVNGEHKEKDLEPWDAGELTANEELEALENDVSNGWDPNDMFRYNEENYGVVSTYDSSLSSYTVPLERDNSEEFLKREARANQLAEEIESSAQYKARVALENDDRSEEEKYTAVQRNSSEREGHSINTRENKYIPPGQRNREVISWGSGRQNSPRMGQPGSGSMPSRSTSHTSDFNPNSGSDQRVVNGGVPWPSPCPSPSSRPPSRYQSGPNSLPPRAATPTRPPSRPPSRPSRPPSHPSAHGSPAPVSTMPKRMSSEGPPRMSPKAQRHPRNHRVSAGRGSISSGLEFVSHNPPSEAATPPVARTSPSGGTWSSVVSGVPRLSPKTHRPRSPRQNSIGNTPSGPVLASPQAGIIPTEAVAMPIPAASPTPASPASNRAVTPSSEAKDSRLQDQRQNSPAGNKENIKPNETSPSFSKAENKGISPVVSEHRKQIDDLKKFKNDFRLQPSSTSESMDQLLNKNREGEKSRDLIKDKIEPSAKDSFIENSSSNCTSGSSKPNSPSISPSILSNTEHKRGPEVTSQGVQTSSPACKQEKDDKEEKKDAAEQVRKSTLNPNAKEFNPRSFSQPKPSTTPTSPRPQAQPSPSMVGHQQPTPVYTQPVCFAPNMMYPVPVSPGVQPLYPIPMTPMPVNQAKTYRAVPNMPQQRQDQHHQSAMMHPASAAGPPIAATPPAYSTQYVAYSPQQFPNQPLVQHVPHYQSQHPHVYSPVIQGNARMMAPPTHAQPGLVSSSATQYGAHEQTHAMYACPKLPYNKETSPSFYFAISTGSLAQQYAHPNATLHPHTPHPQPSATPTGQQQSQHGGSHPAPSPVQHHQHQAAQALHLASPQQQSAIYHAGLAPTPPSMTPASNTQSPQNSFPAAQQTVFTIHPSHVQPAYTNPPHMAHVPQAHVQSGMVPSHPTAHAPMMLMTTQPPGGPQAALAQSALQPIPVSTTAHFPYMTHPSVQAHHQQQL

| SMILES | Potency |
| --- | --- |
| CCC(=O)Nc1cc2nc(O)cc(C)c2cc1C | inactive |
| O=S(=O)(c1ccc(F)cc1)N1CCc2ccccc2C1 | inactive |
| COc1cccc(CN=C(S)Nc2cc(C)ccc2C)c1 | inactive |
| CCC(=O)c1cc2c(C)cc(=O)oc2c(C)c1OC(=O)C(C)C | inactive |
| CCN(CC)C1=CC2=CC(=C(C#N)C#N)CCC2CC1 (centres undefined) | inactive |
| CCCn1/c(=N\C(=O)c2c(-c3c(F)cccc3Cl)noc2C)c(C(=O)OCC)cc2c(=O)n3ccccc3nc21 | inactive |
| COc1ccc(-c2ccc(/C=N/NC(=O)c3cccnc3)o2)c([N+](=O)[O-])c1 | inactive |
| COc1ccc(NC(=O)CSc2nc3ccc(Nc4nc(N5CCOCC5)nc(N5CCOCC5)n4)cc3s2)cc1 | 15.8 µM (active) |
| CN(Cc1ccccc1)S(=O)(=O)c1ccc(OCC(=O)N2CCC(C(N)=O)CC2)cc1 | inactive |
| COc1cc(/C=C(/C#N)c2nc3ccccc3[nH]2)ccc1OCC(=O)Nc1ccccc1C | inactive |
| CC[C@]12c3[nH]c4ccc(Cl)cc4c3CCN1C(=O)[C@@H](CC(=O)NCCC1=CCCCC1)C[C@@H]2C(=O)N1CCN(C(=O)c2ccco2)CC1 | 25.1 µM (active) |
| O=C(Cc1ccccc1)NCc1nnc(S)n1-c1ccc(Br)cc1 | inactive |
| Cc1ccc(C(C)NC(=O)C2CCCC2)c(C)c1 (centres undefined) | inactive |
| COc1cccc(/C=C/c2nc(C#N)c(N(C)Cc3ccccc3)o2)c1 | inactive |
| COc1cccc(/C=C/C(=O)Nc2ccccc2N2CCOCC2)c1 | inactive |
| COc1ccc2nc(Nc3ccccc3)sc2c1 | inactive |
| COc1cccc(C=C(C(C)=O)C(=O)c2ccccc2)c1 | 31.6 µM (active) |
| COc1cc2ccccc2nn1 | inactive |
| CS(=O)(=O)c1nc(-c2ccccc2)cc(-c2ccccc2)c1C#N | 31.6 µM (active) |
| COc1cc2c(cc1OC)CN(S(=O)(=O)c1ccccc1F)CC2 | inactive |
| CCn1c2ccccc2c(=O)c2ccccc21 | inactive |
| CCCCCCc1cc2cc(S(=O)(=O)c3ccc(Cl)cc3)c(=O)oc2cc1O | inactive |

| SMILES | Potency |
| --- | --- |
| Cc1cc(C)c2sc(N(CCCN(C)C)C(=O)c3ccc(S(=O)(=O)N(C)Cc4ccccc4)cc3)nc2c1 | 39.8 µM (active) |
| CC(=O)Nc1c(-c2ccccc2)nc2ccc(Cl)cn12 | inactive |
| CCCCn1c(NC(=O)c2ccco2)c(S(=O)(=O)c2ccc(C)cc2)c2nc3ccccc3nc21 | inactive |
| CC(C)C1C(=O)N(Cc2cn(CCC3OCCCO3)nn2)CCS(=O)(=O)N1Cc1ccc(-c2ccc(Cl)c(Cl)c2)cc1 (centres undefined) | 31.6 µM (active) |
| O/N=C/c1cc2ccccc2n1Cc1ccccc1F | inactive |
| O=C(NCc1nnc(S)n1-c1cccc(C(F)(F)F)c1)c1ccc(S(=O)(=O)N2CCCCC2)cc1 | inactive |
| COc1ccc(C2CC(c3ccc(F)cc3)n3nc(NC(=O)c4ccco4)nc3N2)cc1 (centres undefined) | inactive |
| Cc1cc(C)c2cc(C#N)c(SCC(=O)Nc3cc(C)on3)nc2c1 | inactive |
| NC(=O)C1(N2CCCCC2)CCN(C(=O)c2cc(COc3c(F)cccc3F)on2)CC1 | inactive |
| N#Cc1cnn2c(-c3cccc([N+](=O)[O-])c3)ccnc12 | inactive |
| O=C(NCc1ccccc1)C(=O)NCC1OCCN1S(=O)(=O)c1ccc2c(c1)OCCO2 (centres undefined) | inactive |
| Cc1cccn2c(=O)c3cc(C(=O)NCC4CCCO4)c(=N)n(Cc4cccnc4)c3nc12 (centres undefined) | inactive |
| Cc1ccc(CC2(C)C(=O)Nc3ccc(OC(F)(F)F)cc32)cc1 (centres undefined) | 39.8 µM (active) |
| O=C(CCN1CCc2ccccc2C(O)(c2ccccc2)C1)c1ccc2c(c1)OCCO2 (centres undefined) | 39.8 µM (active) |
| CC/N=c1\scc(-c2ccc(F)cc2)n1/N=C/c1ccccn1 | inactive |
| Cc1sc(NC(=O)/C=C/c2ccco2)c(C(=O)OC(C)C)c1C | inactive |
| O=C1c2ccccc2C(=O)c2c(NCCCN(CCO)CCO)cccc21 | 26.7 µM (active) |
| Cc1nc(NCC2CC2)c2nnn(Cc3ccccc3)c2n1 | inactive |
| CC(C)=CCC/C(C)=C/CNC(=O)C[C@H]1C[C@H](C(=O)N(C(C)C)C(C)C)[C@@]2(C)c3[nH]c4cc(CCC(=O)N(C)C)ccc4c3CCN2C1=O | 20 µM (active) |
| O=Cc1cn(-c2ccccc2)nc1-c1cc2cc(O)ccc2oc1=O | inactive |
| C[C@H](NC(=O)c1[nH]cnc1C(=O)Nc1ccc(CNC(=O)OC(C)(C)C)cc1)C(=O)OCc1ccccc1 | 39.8 µM (active) |
| COc1ccc(-c2ccc3c(N)c(C(=O)Nc4ccc(C)cc4C)sc3n2)cc1OC | inactive |

| SMILES | Potency |
| --- | --- |
| CCOC(=O)/C=C/C(=O)Nc1ccc(S(=O)(=O)Nc2nccs2)cc1 | inactive |
| Cc1c(Cl)cccc1NC(=O)C1CCCN(C(=O)c2cnn(-c3ccccc3)c2-n2cccc2)C1 (centres undefined) | 39.8 µM (active) |
| O=C(CN1C(=O)c2cccc3cccc1c23)NC1CCCC1 | inactive |
| Cc1oc(C(N)=O)cc1COc1ccc(C(N)=O)cc1 | inactive |
| NC(=O)c1nsc(C(=O)N(Cc2cccnc2)C(C(=O)NC2CCCC2)c2ccc(F)cc2)c1N (centres undefined) | inactive |
| CCOC(=O)CNC(=O)C12CC3CC(C1)CC(c1ccc(C)cc1)(C3)C2 | inactive |
| Cc1ccc(OCC(=O)Nc2ccc(S(=O)(=O)NC3=NCCCCC3)cc2)cc1 | inactive |
| COc1ccc(CN=C(Nc2ccccc2)SC2CC(=O)NC2=O)cc1 (centres undefined) | inactive |
| CCCCc1c(-c2cccc(Cl)c2)ncn1CCc1ccccc1OC | 31.6 µM (active) |
| CCSc1nnc(-c2sc3nnc(-c4ccccc4)c(-c4ccccc4)c3c2N)o1 | inactive |
| O=C1NC[C@H](Cc2ccccc2)N(C[C@@H]2CCCN2C[C@H](Cc2ccccc2)N2C[C@H](Cc3ccccc3)N(CC3CCCCC3)C(=O)C2=O)C1=O | 39.8 µM (active) |
| CS(=O)(=O)c1ncc(Cl)c(C(=O)Nc2ccc(N3CCOCC3)cc2)n1 | 25.1 µM (active) |
| Cc1cc(NC(=O)Nc2ccc(OCc3ccccc3)cc2)n(C)n1 | inactive |
| CCc1c(C)c2cc(Cl)c(O)c(CN(CC)CC)c2oc1=O | inactive |
| C#CCN(C[C@H]1[C@H](OC(=O)NC2CCCC2)[C@H](OC(=O)NC2CCCC2)C[C@@H](C(=O)OC)[C@H]1C(=O)OC)S(=O)(=O)c1ccc(C)cc1 | 39.8 µM (active) |
| CCc1c(C)c2cc3c(c(C)c2oc1=O)OCN(CCc1ccc(OC)c(OC)c1)C3 | inactive |
| COc1ccc(OCCC(=O)NCCN2CCOCC2)cc1 | inactive |
| O=S(=O)(Nc1nccs1)c1ccc(F)cc1 | inactive |
| CCCn1c(/C=N/Nc2nc3ccccc3[nH]2)nc2ccccc21 | 35.5 µM (active) |
| CCOc1ccc2nc(NCCCNS(=O)(=O)c3ccc(F)cc3)c(C#N)cc2c1 | inactive |
